Source: the supplement of paper PMC11732987, “Enantioselective OTUD7B fragment discovery through chemoproteomics screening and high-throughput optimisation” (Communications Chemistry, 2025)

How the values were obtained:
Assay in all cases: log2 ratio of Biotin-Ahx-Ub-VS probe labelling (fragment/DMSO); higher = less target engagement (more negative = stronger competition), active = hit call of the paper (q ≤ 0.05, log2 ratio ≤ -1)
Details in all cases: compound concentration: 200 uM; treatment time: 3 h
USP42 = target: T1, USP42 (UniProt Q9H9J4)
T1 sequence (whole entry): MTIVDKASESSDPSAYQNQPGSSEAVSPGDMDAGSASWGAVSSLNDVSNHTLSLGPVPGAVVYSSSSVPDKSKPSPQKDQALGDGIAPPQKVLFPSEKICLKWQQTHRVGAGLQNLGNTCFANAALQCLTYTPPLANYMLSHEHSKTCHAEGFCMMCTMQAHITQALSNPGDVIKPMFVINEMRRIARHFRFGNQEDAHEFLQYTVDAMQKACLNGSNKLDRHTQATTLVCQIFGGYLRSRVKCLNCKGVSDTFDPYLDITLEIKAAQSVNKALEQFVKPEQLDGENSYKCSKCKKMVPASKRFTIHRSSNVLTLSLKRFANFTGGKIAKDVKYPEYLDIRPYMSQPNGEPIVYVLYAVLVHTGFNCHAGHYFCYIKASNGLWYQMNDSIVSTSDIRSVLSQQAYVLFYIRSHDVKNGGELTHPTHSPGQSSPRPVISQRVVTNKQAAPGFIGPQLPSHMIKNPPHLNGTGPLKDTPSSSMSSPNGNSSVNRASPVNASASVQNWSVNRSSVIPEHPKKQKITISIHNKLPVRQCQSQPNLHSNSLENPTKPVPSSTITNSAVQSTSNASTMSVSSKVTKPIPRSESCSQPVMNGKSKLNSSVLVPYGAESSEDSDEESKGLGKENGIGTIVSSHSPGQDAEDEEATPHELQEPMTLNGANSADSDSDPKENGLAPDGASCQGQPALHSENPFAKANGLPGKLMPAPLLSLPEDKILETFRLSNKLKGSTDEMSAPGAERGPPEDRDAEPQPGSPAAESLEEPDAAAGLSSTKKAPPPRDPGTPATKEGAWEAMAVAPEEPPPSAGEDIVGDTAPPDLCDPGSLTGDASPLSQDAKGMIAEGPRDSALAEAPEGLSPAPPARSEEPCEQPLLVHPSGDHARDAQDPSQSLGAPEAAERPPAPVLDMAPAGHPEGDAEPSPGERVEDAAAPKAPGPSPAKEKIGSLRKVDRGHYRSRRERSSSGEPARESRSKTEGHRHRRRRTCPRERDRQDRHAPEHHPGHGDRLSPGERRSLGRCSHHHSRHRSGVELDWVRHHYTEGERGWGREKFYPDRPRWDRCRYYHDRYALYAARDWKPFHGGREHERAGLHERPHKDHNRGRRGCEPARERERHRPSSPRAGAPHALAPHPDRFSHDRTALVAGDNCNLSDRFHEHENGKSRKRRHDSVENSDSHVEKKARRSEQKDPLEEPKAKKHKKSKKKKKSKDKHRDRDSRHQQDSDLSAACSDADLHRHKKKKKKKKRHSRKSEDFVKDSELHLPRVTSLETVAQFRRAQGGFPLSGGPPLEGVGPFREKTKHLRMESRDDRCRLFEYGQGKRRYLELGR
Procedure, shortened: (§1)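 Labelled DUBs were enriched with NeutrAvidin, digested with LysC and trypsin, and run by diaPASEF LC-MS/MS. The labelling used Biotin-Ahx-Ub-VS at 0.5 µM final for 1 h on HEK293T lysate (495 µg per sample) previously treated in triplicate with fragment at 200 µM or vehicle for 3 h. Values are average log2 fragment/vehicle ratios by unpaired t-test on global-median-normalised Spectronaut quantities of proteins with ≥2 unique peptides.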

USP46 = USP46 (UniProt P62068)
Procedure, shortened: as §1

USP47 = target: T2, USP47 (UniProt Q96K76)
T2 sequence (whole entry): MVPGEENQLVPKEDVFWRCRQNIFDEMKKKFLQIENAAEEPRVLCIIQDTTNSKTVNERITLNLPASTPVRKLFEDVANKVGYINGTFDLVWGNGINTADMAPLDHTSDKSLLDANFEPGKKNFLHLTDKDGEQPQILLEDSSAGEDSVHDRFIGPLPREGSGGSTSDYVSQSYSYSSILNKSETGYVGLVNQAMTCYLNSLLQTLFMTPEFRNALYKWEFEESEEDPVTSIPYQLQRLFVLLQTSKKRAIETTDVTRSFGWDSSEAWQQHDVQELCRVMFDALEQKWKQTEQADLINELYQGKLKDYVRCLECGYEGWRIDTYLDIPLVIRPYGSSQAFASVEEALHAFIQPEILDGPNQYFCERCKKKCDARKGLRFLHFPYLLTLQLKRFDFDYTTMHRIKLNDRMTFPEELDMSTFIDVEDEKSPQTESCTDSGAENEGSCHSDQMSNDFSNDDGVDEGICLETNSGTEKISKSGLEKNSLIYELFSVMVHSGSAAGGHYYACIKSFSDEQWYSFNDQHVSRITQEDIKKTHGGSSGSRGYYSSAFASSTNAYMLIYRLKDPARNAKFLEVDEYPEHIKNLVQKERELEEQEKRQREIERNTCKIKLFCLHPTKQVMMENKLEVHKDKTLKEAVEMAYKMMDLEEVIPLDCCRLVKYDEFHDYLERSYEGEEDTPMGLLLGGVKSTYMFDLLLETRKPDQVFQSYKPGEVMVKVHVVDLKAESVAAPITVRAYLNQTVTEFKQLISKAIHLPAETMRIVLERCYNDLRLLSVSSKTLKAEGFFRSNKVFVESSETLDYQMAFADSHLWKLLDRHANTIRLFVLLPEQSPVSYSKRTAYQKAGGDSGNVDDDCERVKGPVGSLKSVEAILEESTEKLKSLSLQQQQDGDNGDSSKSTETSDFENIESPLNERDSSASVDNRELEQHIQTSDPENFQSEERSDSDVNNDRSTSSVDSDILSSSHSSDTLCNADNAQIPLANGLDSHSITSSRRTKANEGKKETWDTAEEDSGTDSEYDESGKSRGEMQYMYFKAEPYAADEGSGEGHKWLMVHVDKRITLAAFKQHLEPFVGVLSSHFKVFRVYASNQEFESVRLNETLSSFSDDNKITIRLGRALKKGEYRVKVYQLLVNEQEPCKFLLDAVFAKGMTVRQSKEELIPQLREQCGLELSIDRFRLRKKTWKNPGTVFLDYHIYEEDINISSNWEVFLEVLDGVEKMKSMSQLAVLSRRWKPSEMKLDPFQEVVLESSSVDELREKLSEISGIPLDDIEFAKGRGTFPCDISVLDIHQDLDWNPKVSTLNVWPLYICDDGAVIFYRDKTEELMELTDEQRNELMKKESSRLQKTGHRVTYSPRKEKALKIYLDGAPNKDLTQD
Procedure, shortened: as §1

USP48 = target: T3, USP48 (UniProt Q86UV5)
T3 sequence (whole entry): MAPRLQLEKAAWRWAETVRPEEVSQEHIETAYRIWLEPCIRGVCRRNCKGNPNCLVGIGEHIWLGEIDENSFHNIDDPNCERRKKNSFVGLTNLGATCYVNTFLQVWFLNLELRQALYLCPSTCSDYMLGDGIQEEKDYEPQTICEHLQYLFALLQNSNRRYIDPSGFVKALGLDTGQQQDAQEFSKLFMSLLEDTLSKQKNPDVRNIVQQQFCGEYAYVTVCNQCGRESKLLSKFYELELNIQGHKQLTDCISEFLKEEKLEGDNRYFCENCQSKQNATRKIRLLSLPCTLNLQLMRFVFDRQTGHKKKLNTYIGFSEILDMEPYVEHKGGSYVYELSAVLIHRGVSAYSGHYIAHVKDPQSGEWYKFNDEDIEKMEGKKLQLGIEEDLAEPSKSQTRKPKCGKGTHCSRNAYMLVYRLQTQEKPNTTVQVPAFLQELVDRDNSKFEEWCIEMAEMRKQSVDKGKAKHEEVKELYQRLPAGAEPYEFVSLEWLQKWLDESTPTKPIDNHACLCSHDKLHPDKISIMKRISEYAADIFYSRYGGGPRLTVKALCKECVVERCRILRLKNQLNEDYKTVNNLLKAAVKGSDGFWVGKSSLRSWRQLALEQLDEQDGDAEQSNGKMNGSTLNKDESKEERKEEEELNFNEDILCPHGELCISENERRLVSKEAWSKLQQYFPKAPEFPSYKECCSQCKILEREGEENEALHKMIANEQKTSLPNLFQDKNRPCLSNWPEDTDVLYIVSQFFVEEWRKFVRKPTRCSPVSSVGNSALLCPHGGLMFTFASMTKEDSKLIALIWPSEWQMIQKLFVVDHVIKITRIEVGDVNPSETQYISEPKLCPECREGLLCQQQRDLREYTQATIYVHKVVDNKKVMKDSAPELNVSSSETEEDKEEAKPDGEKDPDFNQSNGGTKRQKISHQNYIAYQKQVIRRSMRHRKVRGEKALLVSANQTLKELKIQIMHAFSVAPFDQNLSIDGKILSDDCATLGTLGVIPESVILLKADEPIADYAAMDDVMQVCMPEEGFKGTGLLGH
Procedure, shortened: as §1

USP5 = target: T4, USP5 (UniProt P45974)
T4 sequence (whole entry): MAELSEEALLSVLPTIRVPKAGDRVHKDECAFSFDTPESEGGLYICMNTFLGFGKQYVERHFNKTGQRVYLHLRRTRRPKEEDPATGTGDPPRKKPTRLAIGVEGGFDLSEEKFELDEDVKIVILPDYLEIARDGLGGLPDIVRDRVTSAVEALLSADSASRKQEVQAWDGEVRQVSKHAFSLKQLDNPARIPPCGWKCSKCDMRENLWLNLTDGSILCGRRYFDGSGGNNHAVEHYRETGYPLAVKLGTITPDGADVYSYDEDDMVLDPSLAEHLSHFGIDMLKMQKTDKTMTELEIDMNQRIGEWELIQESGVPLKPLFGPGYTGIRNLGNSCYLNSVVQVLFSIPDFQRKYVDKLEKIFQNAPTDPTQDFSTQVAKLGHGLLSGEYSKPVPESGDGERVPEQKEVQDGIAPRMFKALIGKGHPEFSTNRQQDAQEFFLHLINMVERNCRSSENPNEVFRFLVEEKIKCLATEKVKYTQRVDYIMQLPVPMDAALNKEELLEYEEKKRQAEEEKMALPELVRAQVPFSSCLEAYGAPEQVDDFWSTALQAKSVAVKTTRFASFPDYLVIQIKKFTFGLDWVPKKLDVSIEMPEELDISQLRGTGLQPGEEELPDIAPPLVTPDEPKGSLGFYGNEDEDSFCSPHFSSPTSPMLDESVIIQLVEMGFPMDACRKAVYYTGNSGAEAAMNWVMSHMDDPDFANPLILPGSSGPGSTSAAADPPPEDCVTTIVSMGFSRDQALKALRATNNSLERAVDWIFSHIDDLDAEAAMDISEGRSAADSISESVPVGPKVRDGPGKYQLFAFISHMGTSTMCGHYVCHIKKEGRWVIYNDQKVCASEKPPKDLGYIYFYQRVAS
Procedure, shortened: as §1

USP54 = USP54 (UniProt Q70EL1)
Procedure, shortened: as §1

USP7 = USP7 (UniProt Q93009)
Procedure, shortened: as §1

USP8 = target: T5, USP8 (UniProt P40818)
T5 sequence (whole entry): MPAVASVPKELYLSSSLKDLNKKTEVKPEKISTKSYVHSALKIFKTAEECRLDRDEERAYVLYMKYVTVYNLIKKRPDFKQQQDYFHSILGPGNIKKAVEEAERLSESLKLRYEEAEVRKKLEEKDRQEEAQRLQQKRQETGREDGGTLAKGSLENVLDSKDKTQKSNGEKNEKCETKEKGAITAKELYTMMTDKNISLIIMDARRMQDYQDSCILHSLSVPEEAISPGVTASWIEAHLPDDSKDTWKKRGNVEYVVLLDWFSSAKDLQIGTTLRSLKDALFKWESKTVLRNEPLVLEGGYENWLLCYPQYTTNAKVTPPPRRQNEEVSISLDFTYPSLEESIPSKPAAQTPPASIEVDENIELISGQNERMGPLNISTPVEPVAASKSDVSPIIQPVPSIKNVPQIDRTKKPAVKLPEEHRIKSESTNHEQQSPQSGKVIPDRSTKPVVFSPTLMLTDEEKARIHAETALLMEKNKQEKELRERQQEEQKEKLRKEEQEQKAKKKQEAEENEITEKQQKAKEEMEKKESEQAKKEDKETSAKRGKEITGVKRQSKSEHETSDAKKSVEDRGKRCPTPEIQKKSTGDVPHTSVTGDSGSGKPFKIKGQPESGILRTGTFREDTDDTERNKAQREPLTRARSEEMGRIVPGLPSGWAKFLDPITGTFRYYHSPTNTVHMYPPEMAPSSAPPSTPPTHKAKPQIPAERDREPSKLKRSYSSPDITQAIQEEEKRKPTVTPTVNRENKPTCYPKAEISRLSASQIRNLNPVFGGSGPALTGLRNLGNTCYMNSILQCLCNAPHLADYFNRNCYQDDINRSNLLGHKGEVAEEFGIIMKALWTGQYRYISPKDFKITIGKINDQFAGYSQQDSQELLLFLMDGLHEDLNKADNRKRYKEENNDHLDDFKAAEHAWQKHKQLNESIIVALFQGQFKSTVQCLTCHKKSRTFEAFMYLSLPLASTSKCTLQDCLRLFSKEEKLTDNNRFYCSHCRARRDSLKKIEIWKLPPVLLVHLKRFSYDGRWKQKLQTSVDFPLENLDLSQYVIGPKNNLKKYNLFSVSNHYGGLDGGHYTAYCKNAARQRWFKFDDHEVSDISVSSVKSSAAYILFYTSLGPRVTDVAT
Procedure, shortened: as §1

USP9X = USP9X (UniProt Q93008)
Procedure, shortened: as §1

UniProt O00487 = target: UniProt O00487
Procedure, shortened: as §1

Measured: log2 ratio of Biotin-Ahx-Ub-VS probe labelling

Sequence of USP9X (Q93008 whole entry): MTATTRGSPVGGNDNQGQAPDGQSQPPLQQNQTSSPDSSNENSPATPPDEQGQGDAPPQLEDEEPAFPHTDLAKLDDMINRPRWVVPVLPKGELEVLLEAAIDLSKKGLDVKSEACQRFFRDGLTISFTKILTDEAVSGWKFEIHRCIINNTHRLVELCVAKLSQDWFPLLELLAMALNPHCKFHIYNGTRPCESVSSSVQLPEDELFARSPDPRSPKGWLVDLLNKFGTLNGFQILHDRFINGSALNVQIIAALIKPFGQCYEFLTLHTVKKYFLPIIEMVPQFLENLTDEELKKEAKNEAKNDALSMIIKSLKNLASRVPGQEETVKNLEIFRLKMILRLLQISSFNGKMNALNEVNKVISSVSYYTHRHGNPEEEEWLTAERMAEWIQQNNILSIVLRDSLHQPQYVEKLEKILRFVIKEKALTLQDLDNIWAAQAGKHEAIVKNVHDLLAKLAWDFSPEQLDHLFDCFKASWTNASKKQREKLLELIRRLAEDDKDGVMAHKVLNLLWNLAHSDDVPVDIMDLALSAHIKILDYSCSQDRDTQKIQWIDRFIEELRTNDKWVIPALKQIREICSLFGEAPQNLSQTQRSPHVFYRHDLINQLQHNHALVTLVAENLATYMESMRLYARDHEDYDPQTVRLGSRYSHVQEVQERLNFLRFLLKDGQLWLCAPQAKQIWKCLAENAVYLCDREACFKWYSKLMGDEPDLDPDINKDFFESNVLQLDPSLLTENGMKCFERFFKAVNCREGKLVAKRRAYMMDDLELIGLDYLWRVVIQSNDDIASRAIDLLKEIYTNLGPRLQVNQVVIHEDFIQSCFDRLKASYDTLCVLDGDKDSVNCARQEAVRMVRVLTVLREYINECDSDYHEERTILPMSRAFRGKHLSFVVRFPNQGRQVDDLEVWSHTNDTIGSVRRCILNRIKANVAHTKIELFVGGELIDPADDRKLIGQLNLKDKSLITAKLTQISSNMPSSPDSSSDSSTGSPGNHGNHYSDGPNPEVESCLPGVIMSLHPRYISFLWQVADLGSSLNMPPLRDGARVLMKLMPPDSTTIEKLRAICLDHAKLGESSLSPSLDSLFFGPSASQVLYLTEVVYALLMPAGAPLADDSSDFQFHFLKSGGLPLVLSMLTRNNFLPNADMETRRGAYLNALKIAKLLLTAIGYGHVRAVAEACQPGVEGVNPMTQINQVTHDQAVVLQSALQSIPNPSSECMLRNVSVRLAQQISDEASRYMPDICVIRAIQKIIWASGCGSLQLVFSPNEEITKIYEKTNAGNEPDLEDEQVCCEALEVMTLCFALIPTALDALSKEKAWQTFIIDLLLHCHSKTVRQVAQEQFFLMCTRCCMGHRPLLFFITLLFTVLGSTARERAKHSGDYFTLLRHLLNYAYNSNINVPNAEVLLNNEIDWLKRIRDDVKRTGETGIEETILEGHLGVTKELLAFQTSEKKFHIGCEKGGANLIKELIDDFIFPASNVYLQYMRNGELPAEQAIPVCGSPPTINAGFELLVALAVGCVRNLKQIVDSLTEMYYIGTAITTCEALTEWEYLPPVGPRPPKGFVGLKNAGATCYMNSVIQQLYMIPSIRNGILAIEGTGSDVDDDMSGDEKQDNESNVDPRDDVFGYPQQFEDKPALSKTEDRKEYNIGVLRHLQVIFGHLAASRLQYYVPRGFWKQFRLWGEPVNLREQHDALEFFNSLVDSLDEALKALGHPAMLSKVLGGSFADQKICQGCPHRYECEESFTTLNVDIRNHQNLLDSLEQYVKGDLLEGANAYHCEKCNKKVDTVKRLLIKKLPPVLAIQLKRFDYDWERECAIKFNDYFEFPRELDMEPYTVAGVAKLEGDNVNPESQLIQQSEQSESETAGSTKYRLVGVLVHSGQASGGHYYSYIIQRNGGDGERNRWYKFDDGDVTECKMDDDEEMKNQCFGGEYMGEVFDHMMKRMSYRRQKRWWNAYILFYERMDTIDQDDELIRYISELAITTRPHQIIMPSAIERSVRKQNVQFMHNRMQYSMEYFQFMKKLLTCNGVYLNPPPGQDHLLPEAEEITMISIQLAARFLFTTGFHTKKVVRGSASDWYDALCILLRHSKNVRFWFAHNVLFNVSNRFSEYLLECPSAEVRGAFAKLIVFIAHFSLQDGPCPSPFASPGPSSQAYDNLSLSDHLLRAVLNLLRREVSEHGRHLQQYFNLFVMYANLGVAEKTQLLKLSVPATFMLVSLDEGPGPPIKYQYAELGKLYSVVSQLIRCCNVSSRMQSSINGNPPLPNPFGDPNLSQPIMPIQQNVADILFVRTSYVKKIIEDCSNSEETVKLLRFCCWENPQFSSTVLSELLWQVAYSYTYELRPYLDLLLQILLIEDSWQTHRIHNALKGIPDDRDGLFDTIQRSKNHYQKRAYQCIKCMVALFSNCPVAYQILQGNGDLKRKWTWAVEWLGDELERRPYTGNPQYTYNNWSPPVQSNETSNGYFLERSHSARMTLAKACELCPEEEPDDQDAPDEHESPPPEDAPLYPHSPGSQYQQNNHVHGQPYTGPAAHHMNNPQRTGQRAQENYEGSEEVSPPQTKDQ
Sequence of USP54 (Q70EL1 whole entry): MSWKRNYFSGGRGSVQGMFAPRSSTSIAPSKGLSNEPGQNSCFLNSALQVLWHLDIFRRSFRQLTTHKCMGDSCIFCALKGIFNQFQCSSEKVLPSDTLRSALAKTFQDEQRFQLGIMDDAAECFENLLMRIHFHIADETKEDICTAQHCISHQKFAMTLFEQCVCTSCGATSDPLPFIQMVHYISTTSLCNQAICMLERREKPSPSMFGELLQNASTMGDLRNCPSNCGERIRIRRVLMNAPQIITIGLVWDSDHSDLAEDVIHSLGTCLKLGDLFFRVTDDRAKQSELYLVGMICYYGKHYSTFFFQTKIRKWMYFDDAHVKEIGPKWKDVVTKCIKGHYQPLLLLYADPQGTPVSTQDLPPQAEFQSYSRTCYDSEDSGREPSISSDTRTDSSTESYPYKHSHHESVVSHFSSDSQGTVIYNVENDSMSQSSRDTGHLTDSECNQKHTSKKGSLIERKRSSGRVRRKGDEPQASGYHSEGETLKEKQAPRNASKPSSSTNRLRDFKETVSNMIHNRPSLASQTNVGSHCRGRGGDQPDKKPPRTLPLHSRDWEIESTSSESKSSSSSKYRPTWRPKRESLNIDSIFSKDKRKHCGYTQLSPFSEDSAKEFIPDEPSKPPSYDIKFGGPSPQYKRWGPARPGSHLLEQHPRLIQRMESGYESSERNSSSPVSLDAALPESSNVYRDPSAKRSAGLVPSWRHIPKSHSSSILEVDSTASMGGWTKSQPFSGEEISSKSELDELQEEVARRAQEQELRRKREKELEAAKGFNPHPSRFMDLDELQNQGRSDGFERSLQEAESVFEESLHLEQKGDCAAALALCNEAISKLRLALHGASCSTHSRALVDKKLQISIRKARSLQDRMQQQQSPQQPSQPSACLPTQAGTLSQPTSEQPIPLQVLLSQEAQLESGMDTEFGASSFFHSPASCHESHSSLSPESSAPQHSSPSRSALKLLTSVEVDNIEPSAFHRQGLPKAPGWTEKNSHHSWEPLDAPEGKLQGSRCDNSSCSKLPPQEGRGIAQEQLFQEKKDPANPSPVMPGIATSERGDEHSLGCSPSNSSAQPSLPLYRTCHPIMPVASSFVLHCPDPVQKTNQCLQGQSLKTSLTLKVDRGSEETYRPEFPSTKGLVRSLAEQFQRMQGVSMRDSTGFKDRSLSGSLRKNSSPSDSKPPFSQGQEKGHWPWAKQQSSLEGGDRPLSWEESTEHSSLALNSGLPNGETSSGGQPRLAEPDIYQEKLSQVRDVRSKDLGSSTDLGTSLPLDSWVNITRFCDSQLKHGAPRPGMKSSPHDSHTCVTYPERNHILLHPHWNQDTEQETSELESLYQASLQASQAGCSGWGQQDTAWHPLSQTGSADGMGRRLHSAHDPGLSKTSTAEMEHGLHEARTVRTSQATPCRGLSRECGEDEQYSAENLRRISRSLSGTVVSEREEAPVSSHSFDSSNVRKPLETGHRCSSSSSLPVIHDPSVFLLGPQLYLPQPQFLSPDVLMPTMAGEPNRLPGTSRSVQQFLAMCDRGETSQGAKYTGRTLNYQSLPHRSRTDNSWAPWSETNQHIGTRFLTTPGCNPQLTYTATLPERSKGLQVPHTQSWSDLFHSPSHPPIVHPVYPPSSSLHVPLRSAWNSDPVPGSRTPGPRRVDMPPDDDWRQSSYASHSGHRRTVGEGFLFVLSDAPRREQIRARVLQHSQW
Sequence of UniProt O00487 (O00487 whole entry): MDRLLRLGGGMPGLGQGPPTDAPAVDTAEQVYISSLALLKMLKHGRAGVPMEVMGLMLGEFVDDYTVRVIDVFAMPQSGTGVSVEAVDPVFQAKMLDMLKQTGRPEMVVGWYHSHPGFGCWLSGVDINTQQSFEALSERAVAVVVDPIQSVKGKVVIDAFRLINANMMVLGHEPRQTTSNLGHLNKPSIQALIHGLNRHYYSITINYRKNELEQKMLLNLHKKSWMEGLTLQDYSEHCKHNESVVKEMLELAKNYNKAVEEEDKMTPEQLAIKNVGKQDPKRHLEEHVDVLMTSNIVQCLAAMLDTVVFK
Sequence of USP46 (P62068 whole entry): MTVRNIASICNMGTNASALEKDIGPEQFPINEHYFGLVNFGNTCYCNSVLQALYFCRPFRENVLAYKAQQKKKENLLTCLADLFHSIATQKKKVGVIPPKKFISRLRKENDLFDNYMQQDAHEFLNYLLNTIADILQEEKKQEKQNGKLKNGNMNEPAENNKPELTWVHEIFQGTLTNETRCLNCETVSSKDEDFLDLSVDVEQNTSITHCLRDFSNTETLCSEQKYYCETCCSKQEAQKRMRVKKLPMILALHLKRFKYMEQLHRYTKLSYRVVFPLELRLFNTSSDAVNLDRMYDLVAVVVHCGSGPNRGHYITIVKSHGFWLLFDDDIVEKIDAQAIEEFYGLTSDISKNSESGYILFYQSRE

Cc1ccc2nnc(CNC(=O)CCl)n2c1
inactive: USP42 0.336 | USP46 -0.000756 | USP47 0.13 | USP48 -0.0762 | USP5 0.114 | USP54 0.357 | USP7 0.0284 | USP8 0.28 | USP9X 0.0675 | UniProt O00487 -0.0931
